# According to PubChem BioAssay (EPA / NIEHS):
# Active and inactive are the calls of the source. The calls were made as follows: active = hit-call score of the fitted dose curve at least 0.9, where 1 is the maximum; inactive = score below 0.9.
# Legend:
# [1] = ATG_PPRE_CIS: Attagene CIS-FACTORIAL HepG2 Assay for human Peroxisome Proliferator-activated Response Element (PPRE) (AID 2282958); conditions: HepG2 PPRE cis-element reporter, Attagene transcription factor profiling; actives raise or lower the signal
# How it was run: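 Read-out: fluorescent reporter mRNA fragments resolved by capillary electrophoresis after RT-PCR. HepG2 cells carried transiently transfected PPRE-driven cis reporter constructs and were dosed for 24 h; gain or loss of signal fitted relative to DMSO.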
# [2] = ATG_RORE_CIS: Attagene CIS-FACTORIAL HepG2 Assay for human RAR-related Orphan Receptor Element (RORE) (AID 2282959); conditions: HepG2 Attagene cis-factorial RORE reporter, mRNA; actives raise or lower the signal
# How it was run: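 Readout: fluorescent reporter mRNA by RT-PCR plus capillary electrophoresis, 24 h after dosing transfected HepG2 cells. Endogenous transcription factor activity on a cis promoter element is measured. Gain or loss of signal fitted against DMSO.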
# [3] = ATG_Sox_CIS: Attagene CIS-FACTORIAL HepG2 Assay for human SRY-box transcription factor (SOX) (AID 2282960); conditions: HepG2 Attagene cis-factorial SOX reporter, mRNA; actives raise or lower the signal
# How it was run: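 Read-out: fluorescent RT-PCR products of SOX1-linked reporter transcripts resolved by capillary electrophoresis, fitted bidirectionally against DMSO. Transiently transfected HepG2 cells, 24 h after chemical exposure, endogenous transcription factor activity.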
# [4] = molecular target: Transcription factor Sp1 (Homo sapiens) (UniProt P08047); assay: ATG_Sp1_CIS: Attagene CIS-FACTORIAL HepG2 Assay for human Specificity Protein 1 (Sp1) (AID 2282961); conditions: HepG2 Sp1 cis-reporter transcription, actives raise or lower the signal
# How it was run: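 Read-out: fluorescence of 6-FAM-labeled, HpaI-digested RT-PCR products separated by capillary electrophoresis. HepG2 cells carried transfected cis-element reporter units and were exposed to chemicals for 24 h; gain or loss of signal fitted relative to DMSO.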
# [5] = molecular target: Signal transducer and activator of transcription 3 (Homo sapiens) (UniProt P40763); assay: ATG_STAT3_CIS: Attagene CIS-FACTORIAL HepG2 Assay for human Signal Transducer and Activator of Transcription 3 (STAT3) (AID 2282963); conditions: HepG2, Attagene cis-factorial STAT3 reporter transcription; actives raise or lower the signal
# How it was run: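 Transcript-level reporter assay. HepG2 transient MRTU transfection, 24 h exposure, fluorescence detection after RT-PCR and CE; DMSO baseline.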
# [6] = ATG_TA_CIS: Attagene CIS-FACTORIAL HepG2 Assay for human TA Basal Promoter (AID 2282964); conditions: HepG2 Attagene CIS-factorial TA basal promoter reporter; actives raise or lower the signal
# How it was run: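 Transient MRTU transfection of HepG2 preceded 24 h compound exposure. Reporter mRNA levels were then read by RT-PCR with capillary electrophoresis, and this background-control endpoint was fitted bidirectionally to DMSO.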
# [7] = ATG_TCF_b_cat_CIS: Attagene CIS-FACTORIAL HepG2 Assay for human T-Cell-Factor with beta-catenin (TCF/b-cat) (AID 2282965); conditions: HepG2 TCF/beta-catenin cis-reporter transcription, actives raise or lower the signal
# How it was run: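 HepG2 cells transiently transfected with multiple cis-promoter-regulated reporter transcription units, so endogenous transcription factor activity is measured. Reporter mRNA read 24 hours after dosing by RT-PCR, fluorescent labelling and capillary electrophoresis; bidirectional fitting against DMSO.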
# [8] = ATG_TAL_CIS: Attagene CIS-FACTORIAL HepG2 Assay for human TAL Basal Promoter (AID 2282966); conditions: HepG2 Attagene cis-factorial TAL promoter reporter; actives raise or lower the signal;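 also: background control endpoint measuring basal TAL promoter reporter mRNA not a specific factor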
# How it was run: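 Fluorescence of labelled reporter cDNA fragments, resolved by capillary electrophoresis, gave the readout. Human HepG2 liver cells carried transiently transfected cis-element reporter units and were treated for 24 hours; activity was fitted bidirectionally against DMSO.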
# [9] = ATG_TGFb_CIS: Attagene CIS-FACTORIAL HepG2 Assay for human Transforming Growth Factor (TGF) (AID 2282967); conditions: HepG2 Attagene CIS TGFb reporter, mRNA transcription; actives raise or lower the signal
# How it was run: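 After a 24-hour incubation with compound, transfected HepG2 cells were lysed for RNA; reporter cDNA was amplified, fluorescently end-labeled and separated by CE. DMSO served as baseline for bidirectional fits.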
# [10] = ATG_SREBP_CIS: Attagene CIS-FACTORIAL HepG2 Assay for human Sterol Regulatory Element Binding (SREBP) (AID 2282962); conditions: HepG2 Attagene cis-factorial SREBP reporter, mRNA; actives raise or lower the signal
# How it was run: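 HepG2 cells transiently transfected with multiplexed cis-element reporter units report endogenous transcription factor activity. After 24 h of chemical exposure, reporter mRNA was quantified by RT-PCR, 6-FAM labelling, HpaI digestion and capillary electrophoresis; bidirectional fits used DMSO as baseline.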
# Sequence of Signal transducer and activator of transcription 3 (Homo sapiens) (P40763 whole entry, looked up): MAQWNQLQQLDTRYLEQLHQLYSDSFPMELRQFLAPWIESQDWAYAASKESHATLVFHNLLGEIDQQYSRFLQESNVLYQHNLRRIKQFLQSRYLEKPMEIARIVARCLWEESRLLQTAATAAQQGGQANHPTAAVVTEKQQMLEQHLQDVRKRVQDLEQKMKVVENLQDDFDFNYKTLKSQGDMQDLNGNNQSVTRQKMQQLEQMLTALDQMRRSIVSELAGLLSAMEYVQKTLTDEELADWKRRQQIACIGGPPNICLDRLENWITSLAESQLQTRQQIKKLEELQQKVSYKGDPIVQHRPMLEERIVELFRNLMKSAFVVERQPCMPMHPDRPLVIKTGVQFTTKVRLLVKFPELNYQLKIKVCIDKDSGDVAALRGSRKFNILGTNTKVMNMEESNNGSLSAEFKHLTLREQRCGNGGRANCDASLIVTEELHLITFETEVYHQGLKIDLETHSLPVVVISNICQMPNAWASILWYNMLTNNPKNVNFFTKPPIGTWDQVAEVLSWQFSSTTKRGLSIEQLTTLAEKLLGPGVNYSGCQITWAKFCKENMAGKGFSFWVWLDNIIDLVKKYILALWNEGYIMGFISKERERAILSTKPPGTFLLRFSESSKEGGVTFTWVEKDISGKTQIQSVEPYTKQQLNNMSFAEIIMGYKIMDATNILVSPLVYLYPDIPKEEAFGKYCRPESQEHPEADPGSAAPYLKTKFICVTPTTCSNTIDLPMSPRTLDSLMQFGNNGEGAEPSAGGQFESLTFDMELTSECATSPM
# Sequence of Transcription factor Sp1 (Homo sapiens) (P08047 whole entry, looked up): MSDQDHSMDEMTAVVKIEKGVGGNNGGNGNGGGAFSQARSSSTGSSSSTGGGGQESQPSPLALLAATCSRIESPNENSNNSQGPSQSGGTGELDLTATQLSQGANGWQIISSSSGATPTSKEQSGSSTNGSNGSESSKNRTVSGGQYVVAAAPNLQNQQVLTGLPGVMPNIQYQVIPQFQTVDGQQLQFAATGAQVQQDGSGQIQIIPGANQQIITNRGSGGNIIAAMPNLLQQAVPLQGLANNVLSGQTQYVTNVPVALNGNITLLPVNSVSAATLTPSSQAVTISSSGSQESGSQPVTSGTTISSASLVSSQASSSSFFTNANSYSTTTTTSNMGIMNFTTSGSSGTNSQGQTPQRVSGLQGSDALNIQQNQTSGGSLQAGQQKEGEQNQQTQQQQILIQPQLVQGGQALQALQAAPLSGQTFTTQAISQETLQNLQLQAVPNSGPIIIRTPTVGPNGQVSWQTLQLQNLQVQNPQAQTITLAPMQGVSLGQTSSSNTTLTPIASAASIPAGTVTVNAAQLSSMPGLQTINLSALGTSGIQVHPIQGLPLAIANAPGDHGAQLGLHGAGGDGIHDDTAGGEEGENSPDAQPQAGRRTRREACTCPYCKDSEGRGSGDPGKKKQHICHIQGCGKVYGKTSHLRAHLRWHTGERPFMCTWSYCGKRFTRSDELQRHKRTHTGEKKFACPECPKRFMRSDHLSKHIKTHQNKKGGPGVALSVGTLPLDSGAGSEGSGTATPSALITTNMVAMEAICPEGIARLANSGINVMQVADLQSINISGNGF
compound,measurement,setting,value
Brc1ccc(Oc2ccc(Br)cc2Br)cc1,outcome,[1],inactive
same,outcome,[2],inactive
same,outcome,[3],inactive
same,outcome,[4],inactive
same,outcome,[5],inactive
same,outcome,[6],inactive
same,outcome,[7],inactive
same,outcome,[8],inactive
same,outcome,[9],inactive
c1ccc(CNc2ncnc3c2ncn3C2CCCCO2)cc1 (configuration not stated),outcome,[1],inactive
same,outcome,[2],inactive
same,outcome,[3],inactive
same,outcome,[4],inactive
same,outcome,[5],inactive
same,outcome,[6],inactive
same,outcome,[7],inactive
same,outcome,[8],inactive
same,outcome,[9],inactive
CCCCc1ccc2ccccc2c1S(=O)(=O)O,outcome,[1],inactive
same,outcome,[2],inactive
same,outcome,[3],inactive
same,outcome,[4],inactive
same,outcome,[10],inactive
same,outcome,[5],inactive
same,outcome,[6],inactive
same,outcome,[9],inactive
FC(F)(F)C(F)(F)C(F)(F)Br,outcome,[1],inactive
same,outcome,[2],inactive
same,outcome,[3],inactive
same,outcome,[4],inactive
same,outcome,[5],inactive
same,outcome,[6],inactive
same,outcome,[7],inactive
same,outcome,[8],inactive
same,outcome,[9],inactive
CCCCCCCCC1CCC(=O)O1 (configuration not stated),outcome,[1],inactive
same,outcome,[2],inactive
same,outcome,[3],inactive
same,outcome,[4],inactive
same,outcome,[5],inactive
same,outcome,[6],inactive
same,outcome,[7],inactive
same,outcome,[8],inactive
same,outcome,[9],inactive
Nc1ccc(O)c(C(=O)O)c1,outcome,[1],inactive
same,outcome,[2],inactive
same,outcome,[3],inactive
same,outcome,[4],inactive
same,outcome,[5],inactive
same,outcome,[6],inactive
same,outcome,[7],inactive
same,outcome,[8],inactive
same,outcome,[9],inactive
CCOCCOCC,outcome,[1],inactive
same,outcome,[2],inactive
same,outcome,[3],inactive
same,outcome,[4],inactive
same,outcome,[10],inactive
same,outcome,[5],inactive
same,outcome,[6],inactive
same,outcome,[8],inactive
same,outcome,[9],inactive
CCC(=O)O,outcome,[1],inactive
same,outcome,[2],inactive
same,outcome,[3],inactive
same,outcome,[4],inactive
same,outcome,[10],inactive
same,outcome,[5],inactive
same,outcome,[6],inactive
same,outcome,[8],inactive
same,outcome,[9],inactive
O=C1C=CC(=O)N1c1cccc(N2C(=O)C=CC2=O)c1,outcome,[1],inactive
same,outcome,[2],inactive
same,outcome,[3],inactive
same,outcome,[4],inactive
same,outcome,[10],inactive
same,outcome,[5],inactive
same,outcome,[6],inactive
same,outcome,[8],inactive
same,outcome,[9],inactive
CCCC=O,outcome,[1],inactive
same,outcome,[2],inactive
same,outcome,[3],inactive
same,outcome,[4],inactive
same,outcome,[5],inactive
same,outcome,[6],inactive
same,outcome,[7],inactive
same,outcome,[8],inactive
same,outcome,[9],inactive
CCOC(=O)c1nc(C(Cl)(Cl)Cl)n(-c2ccc(Cl)cc2Cl)n1,outcome,[1],inactive
same,AC50,[2],167 µM (active)
same,outcome,[3],inactive
same,AC50,[4],54.6 µM (active)
same,outcome,[5],inactive
same,AC50,[6],173 µM (active)
same,outcome,[7],inactive
same,AC50,[8],118 µM (active)
same,AC50,[9],27.8 µM (active)
O=C(O)c1cccc(C(=O)O)n1,outcome,[1],inactive
same,outcome,[2],inactive
same,outcome,[3],inactive
same,outcome,[4],inactive
same,outcome,[10],inactive
same,outcome,[5],inactive
same,outcome,[6],inactive
same,outcome,[9],inactive
Cc1ccc(C(=O)c2ccccc2)cc1,outcome,[1],inactive
same,outcome,[2],inactive
same,outcome,[3],inactive
same,outcome,[4],inactive
same,outcome,[10],inactive
same,outcome,[5],inactive
same,outcome,[6],inactive
same,outcome,[9],inactive
CCOC(OCC)C(=O)c1ccccc1,outcome,[1],inactive
same,outcome,[2],inactive
same,outcome,[3],inactive
same,outcome,[4],inactive
same,outcome,[5],inactive
same,outcome,[6],inactive
same,outcome,[7],inactive
same,outcome,[8],inactive
same,outcome,[9],inactive
O=C(F)C(F)(F)C(F)(F)C(F)(F)C(=O)F,outcome,[1],inactive
same,outcome,[2],inactive
same,outcome,[3],inactive
same,outcome,[4],inactive
same,outcome,[10],inactive
same,outcome,[5],inactive
same,outcome,[6],inactive
same,outcome,[8],inactive
same,outcome,[9],inactive
C=CC(C)(CCC=C(C)C)OC(C)=O (configuration not stated),outcome,[1],inactive
same,outcome,[2],inactive
same,outcome,[3],inactive
same,outcome,[4],inactive
same,outcome,[10],inactive
same,outcome,[5],inactive
same,outcome,[6],inactive
same,outcome,[8],inactive
same,outcome,[9],inactive
CCN(CCC#N)c1ccccc1,outcome,[1],inactive
same,outcome,[2],inactive
same,outcome,[3],inactive
same,outcome,[4],inactive
same,outcome,[10],inactive
same,outcome,[5],inactive
same,outcome,[6],inactive
same,outcome,[8],inactive
same,outcome,[9],inactive
FC1(F)C=CC(F)(F)C1(F)F,outcome,[1],inactive
same,outcome,[2],inactive
same,outcome,[3],inactive
same,outcome,[4],inactive
same,outcome,[10],inactive
same,outcome,[5],inactive
same,outcome,[6],inactive
same,outcome,[9],inactive
CC1=NN(c2ccccc2)C(=O)C1,outcome,[1],inactive
same,outcome,[2],inactive
same,outcome,[3],inactive
same,outcome,[4],inactive
same,outcome,[10],inactive
same,outcome,[5],inactive
same,outcome,[6],inactive
same,outcome,[8],inactive
same,outcome,[9],inactive
C=Cc1ccc(O)c(OC)c1,AC50,[1],13 µM (active)
same,outcome,[2],inactive
same,outcome,[3],inactive
same,outcome,[4],inactive
same,outcome,[10],inactive
same,outcome,[5],inactive
same,outcome,[6],inactive
same,outcome,[8],inactive
same,outcome,[9],inactive
Oc1cc2ccccc2cc1O,AC50,[1],100 µM (active)
same,outcome,[2],inactive
same,outcome,[3],inactive
same,outcome,[4],inactive
same,outcome,[10],inactive
same,outcome,[5],inactive
same,outcome,[6],inactive
same,outcome,[8],inactive
same,outcome,[9],inactive
CCCCCC(C)OC(=O)COc1ccc(Cl)c2cccnc12 (configuration not stated),outcome,[1],inactive
same,outcome,[2],inactive
same,outcome,[3],inactive
same,outcome,[4],inactive
same,outcome,[10],inactive
same,outcome,[5],inactive
same,outcome,[6],inactive
same,outcome,[8],inactive
same,outcome,[9],inactive
Nc1ccn([C@@H]2O[C@H](CO)[C@@H](O)C2O)c(=O)n1 (some centres not stated),outcome,[1],inactive
same,outcome,[2],inactive
same,outcome,[3],inactive
same,outcome,[4],inactive
same,outcome,[5],inactive
same,outcome,[6],inactive
same,outcome,[7],inactive
same,outcome,[8],inactive
same,outcome,[9],inactive
FC(F)(F)C1(F)C(F)(F)C(F)(F)C(F)(F)C(F)(C(F)(F)F)C1(F)F (configuration not stated),outcome,[1],inactive
same,outcome,[2],inactive
same,outcome,[3],inactive
same,outcome,[4],inactive
same,outcome,[10],inactive
same,outcome,[5],inactive
same,outcome,[6],inactive
same,outcome,[9],inactive
Nc1cc(Cl)c(-c2cc(Cl)c(N)cc2Cl)cc1Cl,outcome,[1],inactive
same,outcome,[2],inactive
same,AC50,[3],10.5 µM (active)
same,AC50,[4],15.9 µM (active)
same,AC50,[10],6.9 µM (active)
same,outcome,[5],inactive
same,outcome,[6],inactive
same,outcome,[8],inactive
same,outcome,[9],inactive
O=C(Nc1cccc([N+](=O)[O-])c1)c1cc2ccccc2cc1O,AC50,[1],4.22 µM (active)
same,AC50,[2],5.99 µM (active)
same,outcome,[3],inactive
same,outcome,[4],inactive
same,outcome,[10],inactive
same,outcome,[5],inactive
same,outcome,[6],inactive
same,outcome,[8],inactive
same,AC50,[9],48.1 µM (active)
OCC(CO)(CBr)CBr,outcome,[1],inactive
same,outcome,[2],inactive
same,outcome,[3],inactive
same,outcome,[4],inactive
same,outcome,[10],inactive
same,outcome,[5],inactive
same,outcome,[6],inactive
same,outcome,[8],inactive
same,outcome,[9],inactive
CCO[Si](C)(C)OCC,outcome,[1],inactive
same,outcome,[2],inactive
same,outcome,[3],inactive
same,outcome,[4],inactive
same,outcome,[5],inactive
same,outcome,[6],inactive
same,outcome,[7],inactive
same,outcome,[8],inactive
same,outcome,[9],inactive
C=CCOCC(CO)(CO)CO,outcome,[1],inactive
same,outcome,[2],inactive
same,outcome,[3],inactive
same,outcome,[4],inactive
same,outcome,[5],inactive
same,outcome,[6],inactive
same,outcome,[7],inactive
same,outcome,[8],inactive
same,outcome,[9],inactive
Cc1ccc(S(=O)(=O)O)cc1,outcome,[3],inactive
same,outcome,[4],inactive
same,outcome,[10],inactive
same,outcome,[5],inactive
same,outcome,[6],inactive
same,outcome,[8],inactive
same,outcome,[9],inactive
Cc1ccccc1OCC(=O)O,outcome,[1],inactive
same,outcome,[2],inactive
same,outcome,[3],inactive
same,outcome,[4],inactive
same,outcome,[5],inactive
same,outcome,[6],inactive
same,outcome,[7],inactive
same,outcome,[9],inactive
CN(C)CCOC(c1ccccc1)c1ccccc1,outcome,[2],inactive
same,outcome,[3],inactive
same,outcome,[4],inactive
same,outcome,[5],inactive
same,outcome,[6],inactive
same,outcome,[7],inactive
same,outcome,[8],inactive
same,outcome,[9],inactive
O=C(O)C(=O)O,outcome,[3],inactive
same,outcome,[4],inactive
same,outcome,[10],inactive
same,outcome,[5],inactive
same,outcome,[6],inactive
same,outcome,[7],inactive
same,outcome,[8],inactive
same,outcome,[9],inactive
